Data as given in publication PMC12864922, “TDP-43 directly inhibits mRNA accumulation in neurites through modulation of mRNA stability”.
Numbering of substitutions follows the chain as printed. The full ranking holds about 9,900 sequences; the median of “r (bound/input frequency ratio)” is about 0.7, and the highest 2% start at about 6.5. This is one part of a sample in which the highest values are shown more often than they occur.

B1: ENSMUSG00000061578.324|Ksr2|150:154 (ssRNA)
RNA: GGGAGUUCUACAGUCCGACGAUCGCUUCGAUAUCCGCAUGCUAGUAGCUCAAUGACCCAGUGGGUCACAGUUCUAGGCGCUCCAAGGAAGCCAGGGGAGGGGGACUCCUCAGGAAGGAGUGACCAGUCACCUGCCUCCCAGGGUUCUGCCUUGCCCUUAAGCUAGGGUCCUUCAAGCAUCCACAGACUUAGACACACGUGGUAACAUGCUUGUAAUCCUGGCACUCUGGAGGCUGAGGCAGGAGGAUAACAAGUCUAGACUAUAUAUGAUUUCUGAGGGUCUGUUAGUGAAUAAGUACCUGGACUCUUGCGGUCGCACUAGUGUGGAAUUCUCGGGUGUCAAGG
B2: ENSMUSG00000032194.277|Kank2 (ssRNA)
RNA: GGGAGUUCUACAGUCCGACGAUCGCUUCGAUAUCCGCAUGCUAAUGGAUGGAUGAAUGAACAGAUAGAUGAAUGGAUGGAUGGACAGGUGGGUGGAUGGAUGGGUGGACGGAUGAGUGUGGGGUGGGUGGAUGGAUAAAUGAGCAAUGGAUGAGAAACUGGGUUGGCUGGUGGGUAGAUGUCAUGAUGGAGUCUUUGCACGUGUAUGAAACAGAAAACCAAACUUCAGGACAGACAGCUGCUGGUGUCUCUGGAUGCUCACAGCCUAGGGCACAUUUGAAAGGUCGUGCUCUGAGCUGAGCCCCUCUUGCGGUCGCACUAGUGUGGAAUUCUCGGGUGUCAAGG
B3: ENSMUSG00000032194.273|Kank2|97:101;184:188 (ssRNA)
RNA: GGGAGUUCUACAGUCCGACGAUCGCUUCGAUAUCCGCAUGCUAGUGGAUGGAUGCAUAAAUGAAUAGAUGGAUGGAUGAAUGAACAGAUAGAUGAAUGGAUGGAUGGACAGGUGGGUGGAUGGAUGGGUGGACGGAUGACACACGGGUGGGUGGAUGGAUAAAUGAGCAAUGGAUGAGAAACUGGGUUGGCUGGUGGGUAGAUGUCAUGAUGGAGUCUUUGCACGUCAUACAAACAGAAAACCAAACUUCAGGACAGACAGCUGCUGGUGUCUCUGGAUGCUCACAGCCUAGGGCACAUUUGACUCUUGCGGUCGCACUAGUGUGGAAUUCUCGGGUGUCAAGG
B4: ENSMUSG00000032194.275|Kank2 (ssRNA)
RNA: GGGAGUUCUACAGUCCGACGAUCGCUUCGAUAUCCGCAUGCUAAUAAAUGAAUAGAUGGAUGGAUGAAUGAACAGAUAGAUGAAUGGAUGGAUGGACAGGUGGGUGGAUGGAUGGGUGGACGGAUGAGUGUGGGGUGGGUGGAUGGAUAAAUGAGCAAUGGAUGAGAAACUGGGUUGGCUGGUGGGUAGAUGUCAUGAUGGAGUCUUUGCACGUGUAUGAAACAGAAAACCAAACUUCAGGACAGACAGCUGCUGGUGUCUCUGGAUGCUCACAGCCUAGGGCACAUUUGAAAGGUCGUGCUCCUCUUGCGGUCGCACUAGUGUGGAAUUCUCGGGUGUCAAGG
B5: ENSMUSG00000032194.274|Kank2|91:95;178:182 (ssRNA)
RNA: GGGAGUUCUACAGUCCGACGAUCGCUUCGAUAUCCGCAUGCUAGGAUGCAUAAAUGAAUAGAUGGAUGGAUGAAUGAACAGAUAGAUGAAUGGAUGGAUGGACAGGUGGGUGGAUGGAUGGGUGGACGGAUGACACACGGGUGGGUGGAUGGAUAAAUGAGCAAUGGAUGAGAAACUGGGUUGGCUGGUGGGUAGAUGUCAUGAUGGAGUCUUUGCACGUCAUACAAACAGAAAACCAAACUUCAGGACAGACAGCUGCUGGUGUCUCUGGAUGCUCACAGCCUAGGGCACAUUUGAAAGGUCCUCUUGCGGUCGCACUAGUGUGGAAUUCUCGGGUGUCAAGG
B6: ENSMUSG00000032194.279|Kank2 (ssRNA)
RNA: GGGAGUUCUACAGUCCGACGAUCGCUUCGAUAUCCGCAUGCUAAUGAACAGAUAGAUGAAUGGAUGGAUGGACAGGUGGGUGGAUGGAUGGGUGGACGGAUGAGUGUGGGGUGGGUGGAUGGAUAAAUGAGCAAUGGAUGAGAAACUGGGUUGGCUGGUGGGUAGAUGUCAUGAUGGAGUCUUUGCACGUGUAUGAAACAGAAAACCAAACUUCAGGACAGACAGCUGCUGGUGUCUCUGGAUGCUCACAGCCUAGGGCACAUUUGAAAGGUCGUGCUCUGAGCUGAGCCCUGAGUUCCAGCCCUCUUGCGGUCGCACUAGUGUGGAAUUCUCGGGUGUCAAGG
B7: ENSMUSG00000032194.274|Kank2 (ssRNA)
RNA: B5 RNA with C134G, A135U, C136G, A137U, C138G, C221G, A222U, U223A, A224U, C225G
B8: ENSMUSG00000032194.272|Kank2|103:107;190:194 (ssRNA)
RNA: GGGAGUUCUACAGUCCGACGAUCGCUUCGAUAUCCGCAUGCUAGGGUGGGUGGAUGGAUGCAUAAAUGAAUAGAUGGAUGGAUGAAUGAACAGAUAGAUGAAUGGAUGGAUGGACAGGUGGGUGGAUGGAUGGGUGGACGGAUGACACACGGGUGGGUGGAUGGAUAAAUGAGCAAUGGAUGAGAAACUGGGUUGGCUGGUGGGUAGAUGUCAUGAUGGAGUCUUUGCACGUCAUACAAACAGAAAACCAAACUUCAGGACAGACAGCUGCUGGUGUCUCUGGAUGCUCACAGCCUAGGGCACCUCUUGCGGUCGCACUAGUGUGGAAUUCUCGGGUGUCAAGG
B9: ENSMUSG00000032194.276|Kank2 (ssRNA)
RNA: GGGAGUUCUACAGUCCGACGAUCGCUUCGAUAUCCGCAUGCUAGAAUAGAUGGAUGGAUGAAUGAACAGAUAGAUGAAUGGAUGGAUGGACAGGUGGGUGGAUGGAUGGGUGGACGGAUGAGUGUGGGGUGGGUGGAUGGAUAAAUGAGCAAUGGAUGAGAAACUGGGUUGGCUGGUGGGUAGAUGUCAUGAUGGAGUCUUUGCACGUGUAUGAAACAGAAAACCAAACUUCAGGACAGACAGCUGCUGGUGUCUCUGGAUGCUCACAGCCUAGGGCACAUUUGAAAGGUCGUGCUCUGAGCUCUCUUGCGGUCGCACUAGUGUGGAAUUCUCGGGUGUCAAGG
B10: ENSMUSG00000032194.278|Kank2 (ssRNA)
RNA: GGGAGUUCUACAGUCCGACGAUCGCUUCGAUAUCCGCAUGCUAGGAUGAAUGAACAGAUAGAUGAAUGGAUGGAUGGACAGGUGGGUGGAUGGAUGGGUGGACGGAUGAGUGUGGGGUGGGUGGAUGGAUAAAUGAGCAAUGGAUGAGAAACUGGGUUGGCUGGUGGGUAGAUGUCAUGAUGGAGUCUUUGCACGUGUAUGAAACAGAAAACCAAACUUCAGGACAGACAGCUGCUGGUGUCUCUGGAUGCUCACAGCCUAGGGCACAUUUGAAAGGUCGUGCUCUGAGCUGAGCCCUGAGUUCUCUUGCGGUCGCACUAGUGUGGAAUUCUCGGGUGUCAAGG

Target: TDP-43 (Homo sapiens, UniProt Q13148 1-414)
Sequence (Q13148 whole entry): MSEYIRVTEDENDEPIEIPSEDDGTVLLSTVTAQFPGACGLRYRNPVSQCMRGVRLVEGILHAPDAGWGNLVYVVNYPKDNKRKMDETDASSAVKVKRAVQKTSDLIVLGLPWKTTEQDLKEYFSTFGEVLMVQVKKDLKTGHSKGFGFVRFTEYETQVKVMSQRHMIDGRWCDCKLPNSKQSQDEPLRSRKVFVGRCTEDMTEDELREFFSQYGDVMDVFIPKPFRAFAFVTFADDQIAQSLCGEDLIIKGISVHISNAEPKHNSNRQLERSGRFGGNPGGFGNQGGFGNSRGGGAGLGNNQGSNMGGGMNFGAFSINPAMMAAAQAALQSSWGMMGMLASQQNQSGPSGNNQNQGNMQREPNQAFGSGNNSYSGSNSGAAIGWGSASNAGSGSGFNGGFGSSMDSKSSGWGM
Experiment: RNA Bind-n-Seq with designed 260-mer pool; 25 mM Tris-HCl, 150 mM KCl, 3 mM MgCl2, BSA (printed 500 mg/mL), 20 units/mL SUPERase IN; pH not stated; 500 nM RNA pool, 1 h, 4 C; TDP-43 5, 50, 500 nM; high values mean tight binding
Settings: protein: recombinant; tags: SBP (GST cleaved off with PreScission; pGEX-GST-SBP)
Method in brief: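 The incubation lasted 1 h at 4 °C and used 500 nM of an in vitro-transcribed 260-nt 3′ UTR oligo pool with recombinant SBP-tagged TDP-43 at 5, 50 or 500 nM immobilized on streptavidin beads. It took place in 25 mM Tris-HCl, 150 mM KCl, 3 mM MgCl2, BSA and SUPERase IN. Bound RNA was washed, eluted with biotin, converted to cDNA, PCR-amplified and sequenced to give R, each oligo's normalized abundance in the bound sample divided by that in input. Two independent protein batches provided the duplicates.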

**Q.** How did the binding signal turn out when B1 was run?
**A.** Its binding signal is 0.658 R (bound/input frequency ratio).

**Q.** With B2 as the binder, how does the binding signal read?
**A.** Its binding signal is 7.21 R (bound/input frequency ratio).

**Q.** B3 was tested. Which binding signal did it give?
**A.** Its binding signal is 6.83 R (bound/input frequency ratio).

**Q.** How did the binding signal turn out when B4 was run?
**A.** The binding signal was 7.07 R (bound/input frequency ratio).

**Q.** Which binding signal does the source give for B5 here?
**A.** Its binding signal is 5.59 R (bound/input frequency ratio).

**Q.** Which binding signal does the source give for B6 here?
**A.** Its binding signal is 5.39 R (bound/input frequency ratio).

**Q.** Which binding signal does the source give for B7 here?
**A.** The binding signal was 6.07 R (bound/input frequency ratio).

**Q.** B8 was tested. Which binding signal did it give?
**A.** The binding signal was 5.68 R (bound/input frequency ratio).

**Q.** B9 was tested. Which binding signal did it give?
**A.** Its binding signal is 6.02 R (bound/input frequency ratio).

**Q.** How did the binding signal turn out when B10 was run?
**A.** The binding signal was 5.8 R (bound/input frequency ratio).
